Bioassay records as filed in PubChem.
NR5A2 inv ag = NR5A2 inverse agonism in reporter assay. O00482. HEK293T StAR-luciferase reporter, LRH-1 transfected, 24 h. inhibition, % at 3.6 µM. hit rate 0.13% among 360,000;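 active means inhibition above the mean inhibition of all tested compounds plus 3 SD, cut at about 73% in these data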;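 further: 0% = DMSO wells and 100% = reporter-only cells lacking LRH-1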
Gli-Sufu block = antagonists of Gli-Sufu signaling; Sufu-KO-LIGHT fibroblasts, Gli luciferase reporter luminescence; inhibition, % at 5 µM; hit rate 0.74% among 340,000; AID 588413;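 active means inhibition above about 55%, limit read from the data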;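 further: 0% = DMSO-treated cells and 100% = wells with medium but no cells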
SRC1 inh = inhibitors of human steroid receptor coactivator 1 (SRC1); Q15788; HEK293 GAL4-SRC1 luciferase reporter, luminescence; inhibition, % at 3.6 µM; hit rate 0.12% among 360,000; AID 588354;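 active means inhibition above the campaign mean plus 3 SD, with each screening campaign given its own cutoff, cut at about 60% in these data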;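 further: 0% = DMSO treated cells and 100% = gossypol at 36 µM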
SRC2 inh = human SRC2 (NCOA2) inhibition; hit rate 0.17% among 370,000; inhibition, % at 9 µM; Q15596; HEK293 GAL4-SRC2 luciferase reporter, luminescence;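 active means inhibition above the mean inhibition of all tested compounds plus 3 SD, set per campaign, cut at about 52% in these data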;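 further: 0% = DMSO treated cells and 100% = cells given Gossypol at 36 µM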
Target sequence (Q15596 whole entry, looked up, the tested form may be a part): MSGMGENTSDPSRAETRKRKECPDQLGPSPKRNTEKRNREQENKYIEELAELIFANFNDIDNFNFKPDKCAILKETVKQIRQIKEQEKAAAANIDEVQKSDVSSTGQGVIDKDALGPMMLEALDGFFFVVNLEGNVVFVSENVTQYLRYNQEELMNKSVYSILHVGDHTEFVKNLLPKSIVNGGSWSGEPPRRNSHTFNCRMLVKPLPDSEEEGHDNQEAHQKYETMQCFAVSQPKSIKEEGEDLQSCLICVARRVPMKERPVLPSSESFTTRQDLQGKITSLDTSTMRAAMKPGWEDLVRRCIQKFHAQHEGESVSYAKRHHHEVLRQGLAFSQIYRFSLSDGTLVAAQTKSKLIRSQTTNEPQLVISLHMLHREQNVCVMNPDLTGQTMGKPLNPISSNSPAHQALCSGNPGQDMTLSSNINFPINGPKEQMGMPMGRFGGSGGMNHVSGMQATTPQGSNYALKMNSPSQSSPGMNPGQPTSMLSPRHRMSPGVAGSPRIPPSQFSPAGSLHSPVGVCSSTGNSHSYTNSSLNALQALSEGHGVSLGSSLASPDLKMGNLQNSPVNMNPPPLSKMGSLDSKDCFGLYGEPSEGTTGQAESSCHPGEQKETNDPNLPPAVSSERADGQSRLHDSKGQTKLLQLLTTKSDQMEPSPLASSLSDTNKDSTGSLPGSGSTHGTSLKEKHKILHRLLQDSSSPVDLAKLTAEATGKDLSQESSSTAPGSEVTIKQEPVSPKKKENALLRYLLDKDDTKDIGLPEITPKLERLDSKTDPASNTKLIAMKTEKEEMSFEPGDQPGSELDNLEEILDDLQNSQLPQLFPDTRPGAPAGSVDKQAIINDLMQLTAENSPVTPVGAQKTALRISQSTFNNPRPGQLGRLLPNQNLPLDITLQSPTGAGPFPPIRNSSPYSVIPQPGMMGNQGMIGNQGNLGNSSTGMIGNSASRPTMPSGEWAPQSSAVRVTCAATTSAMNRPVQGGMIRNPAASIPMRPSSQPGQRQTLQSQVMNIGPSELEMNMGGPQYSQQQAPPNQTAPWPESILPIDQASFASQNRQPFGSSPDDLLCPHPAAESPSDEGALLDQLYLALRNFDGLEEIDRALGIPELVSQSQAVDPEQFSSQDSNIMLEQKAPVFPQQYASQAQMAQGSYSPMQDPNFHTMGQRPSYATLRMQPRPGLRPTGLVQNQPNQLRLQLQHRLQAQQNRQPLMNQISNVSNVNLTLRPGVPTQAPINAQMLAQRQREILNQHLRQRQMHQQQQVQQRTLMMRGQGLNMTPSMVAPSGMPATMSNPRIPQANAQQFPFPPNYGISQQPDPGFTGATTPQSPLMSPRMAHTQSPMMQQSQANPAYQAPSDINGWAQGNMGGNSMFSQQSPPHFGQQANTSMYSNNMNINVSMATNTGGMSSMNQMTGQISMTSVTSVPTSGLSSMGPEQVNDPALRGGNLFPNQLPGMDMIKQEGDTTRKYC
NCOA3 inh = human NCOA3 inhibition. hit rate 0.17% among 360,000. inhibition, % at 3.6 µM. AID 588352. HEK293 GAL4-SRC3 luciferase reporter, luminescence;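 active means inhibition above a per-campaign cutoff, the mean of all compounds plus 3 SD, cut at about 60% in these data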;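 further: 0% = DMSO-treated cells and 100% = gossypol-treated cells at 36 µM; higher means less SRC3-driven luciferase light from the GAL4 reporter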
Active calls of the source: *; x = no result shown; ! = not active in a repeat. Hits are enriched below; roughly 0.83% of the tested compounds scored in any of these assays.

SMILES	NR5A2 inv ag	Gli-Sufu block	SRC1 inh	SRC2 inh	NCOA3 inh
O=C(OC12CCCN(C1)/C(=C/c1ccncc1)C2)C1CCCCC1 (stereo not drawn)	x	x	x	19	x
CCCN1CCS(=O)(=O)N(Cc2cn(Cc3ccc(Cl)cc3)nn2)C(C(=O)OC)C1 (stereo not drawn)	x	x	x	-5	x
CCc1ccc(C(=O)Nc2nc3ccccc3[nH]2)cc1	-4	-33	-13	68*	4
Cc1cccc(-n2ncc3c2CCCC3NC(=O)c2ccncc2)c1C (stereo not drawn)	49	x	31	5	18
CC(C)C(NS(=O)(=O)c1cccc2nsnc12)C(=O)Nc1nccs1 (stereo not drawn)	-1	-2	4	6	-1
O=C(CN(C(=O)OCC1c2ccccc2-c2ccccc21)[C@@H](Cc1ccccc1)C(=O)O)OCc1ccc(C(=O)NCc2ccccc2)cc1	x	x	x	-9	x
CCCCCCCCNS(=O)(=O)CC1NCc2cc(F)ccc21 (stereo not drawn)	x	x	x	-18	x
CCCN(CCC)c1ncnc2nc[nH]c12	27	-17	59	37	65*
COC(=O)[C@]12C[C@H](CC(=O)NCCc3ccccc3OC)C(=O)N(CCc3ccc(OC)c(OC)c3)C1=C[C@H](C1CCCC1)O[C@@H]2C	x	x	x	1	x
CN(C)NC1=CC(=[N+]2CCCC2)CC(C)(C)C1	6	1	-2	-4	24
O=C(N[C@@H]1C[C@@H]2O[C@@H](CO)CC[C@@H]2O[C@@H]1CCc1ccc(-c2ccccc2)cc1)c1cnccn1	x	x	x	18	x
COCCn1c(C)cc(C(=O)COC(=O)c2ccccc2Br)c1C	78*	45	81*	74*	81*
COc1ccc(CNC(=O)c2c(C)oc3c2C(=O)c2ccccc2C3=O)cc1	12	64*	13	-7	-13
COC(=O)[C@H](C)N(Cc1cn(Cc2ccccc2)nn1)S(=O)(=O)c1ccccc1Br	x	x	x	4	x
O=C(CCCc1ccccc1)c1ccc2c(c1)OCCO2	67	40	71*	75*	70*
COc1ccc(-n2c(SCC(=O)NNC(=S)Nc3ccccc3)nc3ccccc3c2=O)cc1	x	x	x	18	x
CCN1/C(=C/c2ccc3cc(C)ccc3[n+]2CC)Sc2ccc3sccc3c21	14	87*	31	x	39
COc1ccc(NC(=O)/C(Cl)=C(/Cl)S(=O)(=O)Cc2ccccc2)cn1	32	20	-86	69*	41
CCC(NC(=O)c1ccc2c(ccn2Cc2cccc(-c3ccc(C(=O)O)cc3)c2)c1)c1ccccc1 (stereo not drawn)	x	x	x	6	x
COC(=O)C1CN(Cc2ccc(OC)cc2)CCS(=O)(=O)N1Cc1cn(Cc2ccc(OC)cc2)nn1 (stereo not drawn)	x	x	x	-27	x
OCCCNc1cc(-c2ccnc(Nc3cccc(Cl)c3)n2)ccn1	96*	75*	86*	65*	87*
Cc1ccc(S(=O)(=O)NCCOc2nc(N(C)C)nc(N(C)C)n2)cc1	-4	-1	-49	-22	4
Cn1c2c(c(=O)n(C)c1=O)C(C(F)(F)F)(C(F)(F)F)N=C(c1ccc(Cl)cc1)N2	98*	88*	75*	x	77*
CCOC(=O)c1ccc(-c2ccc(N3C(c4ccsc4)=Cc4ccc(F)cc4C3c3c[nH]c4ccc(C#N)cc34)cc2)cc1F (stereo not drawn)	20	x	x	79*	x
Cc1ccc(-c2cc(C(=O)NN=Cc3cccc(OCc4ccccc4)c3)[nH]n2)cc1C	x	x	x	-33	x
SMILES	NR5A2 inv ag	Gli-Sufu block	SRC1 inh	SRC2 inh	NCOA3 inh
CCOc1ccc(-c2cc(CCCC(=O)NCCCOC)no2)cc1	15	10	3	69*	4
CC(C)CCCCCCCCCCCCC(=O)NCC(=O)NC1C(C)OC(Nc2ncnc3nc[nH]c23)C(O)C1O (stereo not drawn)	88*	70*	87*	40	91*
COc1ccc(C(=O)O/N=C(\N)c2ccccc2)cc1	-109	-78	-102	-12	-98
O=C(CCCN1C(=O)/C(=C/c2ccccc2Cl)SC1=S)NNC(=O)c1ccccc1	37	6	37	81*	40
O=c1c2ccccc2oc2cc(C#CC3(O)CCCCC3)ccc12	53	36	65*	50	62*
Cc1c(CC(=O)NCCCC(=O)O)c(=O)oc2cc3c(cc12)CCC(C)(C)O3	40	3	25	75*	41
Cc1cc(/C=N/n2cnnc2)c(C)n1-c1ccc(OCc2ccc(Cl)cc2)cc1	44	63*	16	30	23
COC(=O)[C@]12C[C@H](CC(=O)NCCc3ccccc3OC)C(=O)N(CCc3ccc(OC)c(OC)c3)C1=C[C@H](COCc1ccccc1)O[C@@H]2C	x	x	x	-7	x
COc1ccc(Cl)cc1C(=O)Nc1nc2ccccc2[nH]1	-17	-80	-28	54*	-25
N/C(=N\OC(=O)c1ccc(Cl)cc1Cl)c1ccccn1	-29	-26	-33	46	15
COCCn1c(C)cc(C2=NNC(=Nc3ccccc3F)SC2)c1C	87*	34	84*	84*	85*
COc1ccc(N2CCN(CCCNC(=O)CCc3cccc(F)c3)CC2)cc1	x	x	x	-6	x
COc1ccccc1CNC(=O)NCCCN1CCN(c2ccc(F)cc2)CC1	x	x	x	14	x
CCCCC(=O)NC(c1ccc(C(C)C)cc1)c1ccc2cccnc2c1O (stereo not drawn)	7	51	42	25	68*
O=C(Nc1ccc(N2CCCCC2)cc1)c1ccccn1	60	64*	64*	x	71*
CCCCCCCCCCCCCCCC[N+](C)(C)CC	32	75*	14	17	17
N#Cc1ccc(Cn2ccc3ccc(-c4ccc5ccn(C(=O)C6CCCCC6)c5c4)cc32)cc1	x	x	x	24	x
CCCCCCCCCC[n+]1cccc2c3ccccc3ccc21	90*	89*	58	44	82*
COC(=O)C1CN(Cc2cn(CCOC(C)=O)nn2)CCS(=O)(=O)N1Cc1ccc(OC)cc1 (stereo not drawn)	x	x	x	16	x
CN1CCCc2cc3c(C(F)(F)F)cc(=O)oc3nc21	9	96*	3	1	9
CC(C)C(=O)N1CC[C@H]2[C@H](CCCN2Cc2ccc(F)cc2)C1	x	x	x	20	x
O=C(CSc1nc(-c2cccs2)cc(C(F)(F)F)n1)Nc1cc(OCC(F)(F)C(F)F)cc([N+](=O)[O-])c1	-32	10	76*	-7	13
Cc1nnsc1C(=O)N/N=C/c1ccc2ccccc2c1O	-14	86*	81*	18	84*
CCn1c(C)cc(C(=O)CN2C(=O)c3ccccc3S2(=O)=O)c1C	45	64*	52	34	47
Cc1cccc(-c2cccc3c4c([nH]c23)[C@@H]2C[C@H](N(C)C(=O)c3cccc(Cl)c3)[C@H]([C@H](C)O)CN2CC4)c1	x	x	x	29	x
SMILES	NR5A2 inv ag	Gli-Sufu block	SRC1 inh	SRC2 inh	NCOA3 inh
O=C1NC(=O)C(c2ccc(F)cc2)N1 (stereo not drawn)	89*	29	90*	6	89*
O=C(CSc1nc2ccccc2[nH]1)NN=Cc1c(F)cccc1Cl	x	x	x	-2	x
Cc1ccc(N(C)c2nc(N)nc(N)c2N=O)cc1	x	x	x	-21	x
O=[N+]([O-])c1cccnc1N1CCN(Cc2ccc3c(c2)OCO3)CC1	3	-13	-1	-4	-17
Cc1ccc(NC(=O)CN2C(=O)CCSc3ccccc32)cc1C	x	x	x	21	x
CSC(=S)NN=C(C)c1cccc(C)n1	-18	92*	-21	-23	-20
